Experimental data: PubChem BioAssay (NCI)
Several values for one entry are separate records, joined by “and”; a condition that tells them apart may be missing. Equal entries are not always repeated. The panel holds about 83,000 compounds, 20% with a hit somewhere; the sample as a whole holds those more often.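 In brief: 96-well plates, 48 h treatment, single concentration, percent growth endpoint.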 A number with no mark means an inactive call. Activity calls are given as the source filed them. Rule for the calls: active = growth percent below 10; inactive = the rest.

Test system: MDA-MB-468 breast
Experiment: NCI-60 one-dose screen, 48 h (100 = growth as untreated, 0 = no growth, -100 = all killed)
Details: 10 µM unless noted

Compound	growth
COC(=O)[C@H](C)NC(=O)[C@@H]1CCCN1C(=O)CNC(=O)[C@H](C)N	98.7%
COc1ccccc1Cn1cc(C#N)c(N)c1C(=O)c1ccc(Br)cc1	72.2%
CC(=O)c1c(C)nc(SCC(=O)Nc2cccc(O)c2)n1-c1ccc(Cl)cc1	79.7%
O=C(Oc1ccccc1)c1ccccc1Cl	102%
COc1cc(C(=O)NN=C2c3ccccc3-c3ccccc32)cc(OC)c1OC	-3.4% (active)
Nc1cc(N)nc(SCC(=O)O)n1	108%
O=C1c2ccccc2C(=O)c2c(N=Nc3[nH]c(=S)[nH]c3O)cccc21	-4.9% (active)
CCOC(=O)c1cc(/C(=N\O)c2cc(OC)c(OC)c(OC)c2)n2c(C)cccc12	21.8%
Cc1c(C(N)=O)sc2c1C(=O)N(Cc1ccccc1)C1=NN=C(c3ccc(Cl)cc3)CN12	60.1%
COc1cc2c(cc1-c1c(C)noc1C)ncc1nc(C3CCOCC3)n([C@H](C)COC(F)F)c12	40%
CCOC(=O)CSc1nnc(-c2cc3c([nH]c4ccccc43)c(-c3cccc(O)c3)n2)n1-c1ccc(C)cc1	27.2%
Nc1nc(N)c2c(n1)NC(c1ccc3c(c1)OCO3)CC(c1cccc(Nc3ccncc3)c1)=N2 (centres undefined)	62.7%
CCCCCc1c(C)[nH]c(/C=C2\N=C(c3ccc[nH]3)C=C2Oc2ccc(Cl)cc2)c1C	-16.4% [100 µM] (active)
O=C1c2ccc3c4c(ccc(c24)C(=O)N1CCCNCc1ccccc1Cl)C(=O)N(CCCNCc1ccccc1Cl)C3=O	-89% (active)
Cn1/c(=N\N=C\c2ccccc2OCCO)sc2ccccc21	103%
CCCCCCCCCCCC[N+](C)(C)Cc1ccccc1	-26.4% (active)
Oc1nc(NCc2ccccc2)sc1/C=C1\C=Nc2ncccc21	58.4%
COc1nc2ccc(C)cc2cc1-c1nc2c(cnn2-c2ccccc2)c(=O)[nH]1	69.4%
O=C(CCCCCCN1CC(=O)N2[C@@H](c3ccccc3)c3[nH]c4ccccc4c3C[C@H]2C1=O)NO	53.7%
CC(C)c1ccc(C(=O)Nc2nc3ccc(O)c(CN(C)C)c3s2)cc1	77.1%

Compound	growth
CC(=O)Oc1ccccc1C(=O)Nc1cc(C(C)C)ccc1C	-5.42% (active)
c1ccc(C(CC2=NCCCN2)c2ccccc2)cc1	102%
Fc1ccc2nc(-c3cc(-c4ccc5c(c4)OCO5)n[nH]3)[nH]c2c1	46.7%
COc1cc2c3c(c1)nc(C)n3CCC2	99.6%
Cc1cnc(Nc2ccc(OCCN3CCCC3)cc2)nc1NCc1ccco1	80.8%
Fc1ccc2c(c1)c(-c1nc(-c3c[nH]c4ncccc34)cs1)cn2CCCN1CCOCC1	18.3%
O=C([O][Sn]([O]C(=O)c1ccccn1)([c]1ccccc1)[c]1ccccc1)c1ccccn1	-23.8% (active)
NC(Cc1ccccc1)C(=O)NC(Cc1ccccc1)C(=O)O (centres undefined)	102% and 92.8%
CCOC(=O)C(=Cc1cccc(Cl)c1)C(=O)OCC	37.9%
COC(=O)[C@@H]1CCCN1C(=O)[C@@H]1CCCN1C(=O)[C@@H](Cc1c[nH]c2ccccc12)NC(=S)Nc1cc(C(F)(F)F)cc(C(F)(F)F)c1	2.25% (active)
N#Cc1nc(-c2ccccc2)oc1N1CCC(CO)C1 (centres undefined)	92.5%
CCCCCCC(=O)Nc1ncc(Cc2ccc(C)cc2)s1	28.4%
CC(C)(C)OC(=O)N1CCc2c(sc3ncnc(N/N=C/c4ccccc4Br)c23)C1	71.5%
CC(C)(C)c1ccc(NS(=O)(=O)c2ccc3nc(NC(=O)c4cnccn4)[nH]c3c2)cc1	-18.6% (active)
O=C(N/N=C\c1ccc(F)cc1)c1ccc2nc(-c3ccc(Br)cc3)[nH]c2c1	34.7%
C=C1CCC2C3(C)COC(c4ccc(N(C)C)cc4)OC3CCC2(C)C1C/C=C1/C(=O)OCC1O (centres undefined)	22.2%
Cc1c2ccccc2nc2cc3c(cc12)[C@H]1CC[C@]2(C)C(=O)CC[C@H]2[C@@H]1CC3	91.3%
CCCCn1cnc2c(Sc3c([N+](=O)[O-])ncn3C)nc(N)nc21	96.9%
CC(=Nc1ccccc1)C1=C(O)C(Cc2ccc(O)cc2)NC1=O (centres undefined)	17.6%
